Laboratory results taken from the supplement of paper PMC13380429.

Legend:
[1] = tested on: Vero E6 infected with SARS-CoV-2; experiment: morphology score (similarity to uninfected cells); higher = more like uninfected cells; details: 24 h
[2] = tested on: Vero E6 infected with SARS-CoV-2; experiment: SARS-CoV-2 infection rate relative to infected DMSO; higher = more infection, active = 60 or less; details: 24 h

Compound: COc1ccc2c(O[C@@H]3C[C@H]4C(=O)N[C@]5(C(=O)NS(=O)(=O)C6CC6)C[C@H]5/C=C\CCCCN(C)C(=O)[C@@H]4C3)cc(-c3nc(C(C)C)cs3)nc2c1C [simeprevir] (10 µM)
- morphology score [1]: 0.0609
- SARS-CoV-2 infection rate [2]: 88.5% (inactive)

Compound: N=C(N)NCCSSCCNC(=N)N [guanidinoethyldisulfide-bicarbonate] (10 µM)
- morphology score [1]: 0.0245
- SARS-CoV-2 infection rate [2]: 107% (inactive)

Compound: Cc1cc(C(=O)NOCCO)c(Nc2ccc(I)cc2F)n(C)c1=O (10 µM)
- morphology score [1]: -0.0952
- SARS-CoV-2 infection rate [2]: 107% (inactive)

Compound: Oc1ccc2ccccc2c1Cc1c(O)ccc2ccccc12 (10 µM)
- morphology score [1]: 0.0699
- SARS-CoV-2 infection rate [2]: 104% (inactive)

Compound: COc1cc2c(cc1-c1c(C)noc1C)ncc1[nH]c(=O)n([C@H](C)c3ccccn3)c12 (10 µM)
- morphology score [1]: -0.154
- SARS-CoV-2 infection rate [2]: 112% (inactive)

Compound: CSc1nc2ccc3nc(NC(=O)C(c4ccccc4)c4ccccc4)sc3c2s1 (10 µM)
- morphology score [1]: 0.0833
- SARS-CoV-2 infection rate [2]: 94.5% (inactive)

Compound: CCCCCCCCCCCCCC(=O)[O-].CCCCCCCCCCCCCC(=O)[O-].N[C@@H]1CCCC[C@H]1N.[Pt+2] [miriplatin] (10 µM)
- morphology score [1]: 0.0834
- SARS-CoV-2 infection rate [2]: 114% (inactive)

Compound: C[C@@H]1CC[C@H]2[C@@H](C)C(=O)O[C@@H]3O[C@@]4(C)CC[C@@H]1[C@]32OO4 [artemisinin] (10 µM)
- morphology score [1]: -0.0301
- SARS-CoV-2 infection rate [2]: 106% (inactive)

Compound: O=C1CC2(CCCC2)CC(=O)N1CCNC[C@H]1COc2ccccc2O1 (10 µM)
- morphology score [1]: -0.0647
- SARS-CoV-2 infection rate [2]: 113% (inactive)

Compound: Cc1c(C)c2c(c(C)c1O)CCC(C)(C)O2 (10 µM)
- morphology score [1]: -0.0795
- SARS-CoV-2 infection rate [2]: 116% (inactive)

Compound: C[C@@H]1CCC[C@H](C)N1NC(=O)c1ccc(Cl)c(S(N)(=O)=O)c1 [clopamide] (10 µM)
- morphology score [1]: -0.0797
- SARS-CoV-2 infection rate [2]: 103% (inactive)

Compound: Nc1nc(=O)n([C@@H]2CS[C@H](CO)O2)cc1F [emtricitabine] (10 µM)
- morphology score [1]: 0.154
- SARS-CoV-2 infection rate [2]: 114% (inactive)

Compound: C[N+]12CCC(CC1)C(OC(=O)C(O)(c1ccccc1)c1ccccc1)C2 (stereo unspecified) [clidinium] (10 µM)
- morphology score [1]: -0.064
- SARS-CoV-2 infection rate [2]: 95% (inactive)

Compound: Cc1cc(C)nc(SCC(=O)Nc2ncc(Cc3cccc4ccccc34)s2)n1 (10 µM)
- morphology score [1]: 0.211
- SARS-CoV-2 infection rate [2]: 96.5% (inactive)

Compound: COC[C@@H](NC(C)=O)C(=O)NCc1ccccc1 [Lacosamide] (10 µM)
- morphology score [1]: -0.1
- SARS-CoV-2 infection rate [2]: 103% (inactive)

Compound: CC(C)(C)C(=O)OCOC(=O)[C@@H]1N2C(=O)[C@@H](/N=C/N3CCCCCC3)[C@H]2SC1(C)C [pivmecillinam] (10 µM)
- morphology score [1]: -0.0287
- SARS-CoV-2 infection rate [2]: 99% (inactive)

Compound: C[C@]12C=CC(=O)C=C1CC[C@@H]1[C@@H]2CC[C@]2(C)OC(=O)CC[C@@H]12 [Testolactone] (10 µM)
- morphology score [1]: 0.176
- SARS-CoV-2 infection rate [2]: 80.5% (inactive)

Compound: CC(C)(O)CS(=O)(=O)Nc1ccc2c(c1)CCN(C(=O)COc1cccnc1)C2 [Nampt-IN-1] (10 µM)
- morphology score [1]: -0.0571
- SARS-CoV-2 infection rate [2]: 104% (inactive)

Compound: COc1ccc(NC(=O)c2ccc(-c3ccc(-c4noc(C)n4)cc3C)cc2)cc1OCCN(C)C (0.833333 µM)
- morphology score [1]: 0.282
- SARS-CoV-2 infection rate [2]: 53% (active)

Compound: C=C1/C(=C\C=C2/CCC[C@]3(C)[C@@H]([C@H](C)/C=C/[C@@H](O)C4CC4)CC[C@@H]23)C[C@@H](O)C[C@@H]1O [calcipotriol] (10 µM)
- morphology score [1]: -0.273
- SARS-CoV-2 infection rate [2]: 103% (inactive)

Compound: CCNC(=O)Nc1ccc(-c2nc3c(c(N4CCOC[C@@H]4C)n2)CCN(C2COC2)C3)cc1 (0.833333 µM)
- morphology score [1]: 0.13
- SARS-CoV-2 infection rate [2]: 103% (inactive)

Compound: O=C(O)c1nn(Cc2ccc(Cl)cc2Cl)c2ccccc12 [lonidamine] (10 µM)
- morphology score [1]: 0.0313
- SARS-CoV-2 infection rate [2]: 110% (inactive)

Compound: Cn1ccnc1S [methimazole] (10 µM)
- morphology score [1]: -0.0741
- SARS-CoV-2 infection rate [2]: 108% (inactive)

Compound: CCCCc1ccc(O)cc1O [rucinol] (10 µM)
- morphology score [1]: -0.0981
- SARS-CoV-2 infection rate [2]: 99% (inactive)

Compound: Cc1ccccc1NC(=O)Nc1ccc(CC(=O)N(C)[C@@H](CC(C)C)C(=O)NCC[C@H](NC(=O)[C@@H]2CCCN2S(=O)(=O)c2cc(Cl)cc(Cl)c2)C(=O)O)cc1 (10 µM)
- morphology score [1]: 0.157
- SARS-CoV-2 infection rate [2]: 91% (inactive)

Compound: O=C(Oc1cccc2cccnc12)c1ccccc1 [benzoxiquine] (10 µM)
- morphology score [1]: 0.116
- SARS-CoV-2 infection rate [2]: 97% (inactive)

Compound: C[N+]1(C)[C@@H]2CC[C@H]1C[C@@H](OC(=O)C(CO)c1ccccc1)C2 (stereo partly specified) [methylatropine-nitrate] (10 µM)
- morphology score [1]: 0.131
- SARS-CoV-2 infection rate [2]: 104% (inactive)

Compound: O=C(NCC(=O)N1CC[C@H](N[C@H]2CC[C@@](O)(c3ccc(-c4ncccn4)cn3)CC2)C1)c1cccc(C(F)(F)F)c1 (10 µM)
- morphology score [1]: 0.0269
- SARS-CoV-2 infection rate [2]: 106% (inactive)
